In the library only some 19% were active in any assay of this set; here they are far more common.
Cycloheximide cs: Cycloheximide Counterscreen for Small Molecule Inhibitors of Shiga Toxin | max response, % | cell reporter, cycloheximide protein synthesis inhibition counterscreen | actives 12% (n = 300,000); in the data active = max response mostly above about 13%, no sharp cut-off; inactive = mostly below about 14%; also: read at 38.3 µM for the half of the compounds with a filed dose; 0% is about no effect
Shiga toxin inh: A qHTS for Small Molecule Inhibitors of Shiga Toxin. Vero cells, Shiga toxin protein synthesis inhibition reporter. inhibition, % at 38.7 µM. actives 9.2% (n = 290,000); in the data active = inhibition mostly above about 28%, no sharp cut-off; inactive = mostly below about 43%; also: 0% is about no effect
Pf growth 96h: Primary qHTS for delayed death inhibitors of the malarial parasite plastid, 96 hour incubation | P. falciparum luciferase reporter growth, 96 h | Potency, µM (doses to about 28.7 µM), without a hit: at the top dose activity change, negative = inhibition, most hits filed as inhibitors | actives 6.9% (n = 320,000) | AID 504834, 2011; also: potency is read from the fitted curve at half-maximal effect; % is scaled to controls: 0 for no effect and ±100 for the full control effect
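Parasite growth measured via integrated firefly luciferase reporter in P. falciparum. Infected erythrocytes at 2% hematocrit, 0.05% parasitemia final were treated 96 hours at 37 C under 5% CO2, and luminescence was read.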
SARS PLpro yeast: qHTS of Yeast-based Assay for SARS-CoV PLP. actives 0.19% (n = 330,000). AID 485353, 2010. Potency, µM (top dose mostly 32.9 µM), for the others: top-dose activity, positive = growth rescue, usual class: activators. S. cerevisiae expressing SARS-CoV PLpro, growth rescue; calls by dose curve; also: potency is read from the fitted curve at half-maximal effect; 0% is about no effect; nearly all actives have a fitted effect of over 55% in size
Pf growth 48h: Primary qHTS for delayed death inhibitors of the malarial parasite plastid, 48 hour incubation | actives 5.9% (n = 310,000) | Potency, µM (series often up to 28.7 µM), for the others: top-dose activity change, negative = inhibition, usual class: inhibitors | P. falciparum luciferase growth in erythrocytes, 48 h | AID 504832, 2011; also: potency is read from the fitted curve at half-maximal effect; % is scaled to controls: 0 for no effect and ±100 for the full control effect
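Luminescence readout; reporter = integrated firefly luciferase in P. falciparum. RBC culture at 2% hematocrit, 0.1% parasitemia final, 37 C/5% CO2; decreased signal taken as growth inhibition.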
AMA1 RON2 block: qHTS for Inhibitors of AMA1-RON; Towards Development of Antimalarial Drug Lead: Primary Screen; AlphaScreen AMA1-biotinylated RON2 peptide binding; Potency, µM (top dose mostly 58.2 µM), inactives show at the highest dose activity change, negative = inhibition, usual class: inhibitors; actives 0.2% (n = 360,000); AID 720542, 2013;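 also: potency is read from the fitted curve at half-maximal effect; 0% = vehicle wells and -100% = peptide control; nearly all actives have a fitted effect of over 45% in size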
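AMA1 (3D7) with his tag at 25 nM final met compounds first, then biotinylated RON2 peptide at 25 nM; detection used donor plus acceptor beads, 10 µg/mL apiece, read by AlphaScreen after 30 min at room temperature.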
Starred values were filed as active, the others as inactive; i = inactive; ? = inconclusive; . = no result shown; + = active, no number; ! = not confirmed by another sample; [ ] = another dose, or the depositor's remark. Unless noted, calls follow the shape of the dose curve; as a rule, active = well fitted curve in the direction sought with a large enough effect; inconclusive = small, poorly fitted or top-dose-only effect, or another doubt; inactive = no such curve, though single readings can be large; an effect the other way counts as inactive or inconclusive.

SMILES	Cycloheximide cs	Shiga toxin inh	Pf growth 96h	SARS PLpro yeast	Pf growth 48h	AMA1 RON2 block
COc1cc(-c2noc(C)c2C(=O)NCCCN2CCOCC2)cc(OC)c1OC	.	.	.	-29%	.	9%
OC1CCCN(c2c3c(nc4cc(-c5cccc(Cl)c5)nn24)CCC3)C1 (centres undefined)	8	3	0%	-23%	4.7µM*	-8%
O=c1cc(CN2CCN(c3ccccc3)CC2)c2ccccc2o1	.	.	.	.	.	-1%
COc1ccccc1Nc1nc(N)nc(CN2CCC(Cc3ccccc3)CC2)n1	-1	2	12%	2%	?	8%
O=[N+]([O-])c1ccc(-c2cnc(SCc3ccccc3Cl)[nH]2)cc1	28*	58*	?	-35%	15%	-17%
CCOc1cc(NC(=O)c2ccccc2[N+](=O)[O-])c(OCC)cc1NC(=O)CC(C)C	1	-4	27%	4%	10%	-7%
CC(=O)c1cccc(NC(=O)NNC(=O)CCC(=O)Nc2ccc(C)c(C)c2)c1	7	-10	20%	3%	-4%	52%
CCCCC[C@@H]1[C@H]2[C@H]3C(=O)N(c4ccccc4)C(=O)[C@H]3CC(=O)[C@H]2[C@H](c2ccccc2)N1S(=O)(=O)c1ccc(C)cc1	.	.	.	.	.	17%
C[N+]1(C)C2CCC1CC(OC(=O)c1c[nH]c3ccccc13)C2 (centres undefined)	.	.	6µM*	.	?	13%
Cc1cc(N/N=C/c2cccc(F)c2)nc(NCc2ccccc2)n1	20*	65*	?	0%	?	-25%
COC(=O)c1ccc(CSc2nc3ccccc3s2)o1	56*	48*	0%	-19%	72%	27%
COC(=O)c1ccc(COC(=O)CNC(=O)c2ccc(C)s2)cc1	.	.	121%	1%	13%	0%
COc1ccc(N2Cc3ccc(OC)c(OC)c3C2=O)cc1	48*	76*	101%	-1%	139%	0%
CC(=O)/C(C#N)=C1\NC(=O)C(Cc2ccccc2C)S1 (centres undefined)	16*	27	-18%	1%	?	-4%
COCCOC(=O)C1=C(C)NC(C)=C(C(=O)OC/C=C/c2ccccc2)C1c1cccc([N+](=O)[O-])c1 (centres undefined)	-5	14	8.5µM*	.	11µM*	.
Clc1ccccc1/C=N/c1cc(-c2ccccc2)nn1-c1ccccc1	33*	52*	30%	8%	?	3%
CN(Cc1nc2ccccc2c(=O)[nH]1)CC(O)COCc1ccco1 (centres undefined)	17	-2	6.6µM*	2%	-7%	172%
CCC(CC)NC(=O)c1oc2ccccc2c1COc1ccccc1	8.4*	25	4.1µM*	26%	6.6µM*	-4%
COc1ccc(CCC(=O)N(C)CC(=O)Nc2ccc(Cl)c(C(F)(F)F)c2)cc1	4	12	-7%	-3%	14%	6%
O=c1c2cccc3c(N4CCOCC4)ccc(c32)c2nc3ccccc3n12	29*	73*	83%	-2%	31%	.
O=C(Oc1ccc2c(c1)OCO2)c1cccs1	27*	40*	6%	1%	-14%	5%
O=C(c1cccs1)N1CCN(c2ncc(Br)cn2)CC1	6	-12	11%	0%	-8%	-25%
COCCNC(=S)Nc1cc(OC)c(OC)cc1C#N	1	2	3%	0%	-1%	8%
Cc1nc(C(F)(F)F)ccc1C(=O)Nc1ccc(C(F)(F)F)cn1	1	-8	-19%	0%	26%	-4%
Cc1cc(C)cc(-n2c(C)c3c(C)nnc(C)c3c2C)c1	-5	-13	?	-17%	?	12%
SMILES	Cycloheximide cs	Shiga toxin inh	Pf growth 96h	SARS PLpro yeast	Pf growth 48h	AMA1 RON2 block
COCCOC(=O)C1=C(C)NC(C)=C(C(=O)OC(C)C)C1c1cccc([N+](=O)[O-])c1 (centres undefined)	-3	-11	6.6µM*!	5%	9.3µM*	-4%
CCOC(=O)c1[nH]c2ccccc2c1NC(=S)Nc1cccc(C)c1C	29*	33	50%	-4%	80%	125%
CSc1nnc(-c2cnccn2)n1C	-4	-1	341%	13%	-11%	3%
NS(=O)(=O)c1ccc(CNC(=O)Cc2c(F)cccc2Cl)cc1	-3	-5	?	1%	-3%	-6%
Cc1cc(S(=O)(=O)Nc2ccc(C(=O)NCC(c3ccco3)N(C)C)cc2)ccc1F (centres undefined)	.	.	-7%	5%	?	11%
C=CCn1c(=O)c2c(nc(-n3nc(C)cc3C)n2C)n(C)c1=O	-3	-9	-1%	9%	10µM*	-15%
COc1ccc(NC(=O)c2ccc(C(=O)c3cc(OC)ccc3OC)cc2)cc1	-5	-8	-4%	-1%	5%	6%
Clc1nc(CN2CCCCC2)nc2sc3c(c12)CCC3	3	35	?	10%	-16%	-2%
CCn1c(CN2CCN(C(c3ccccc3)c3ccccc3)CC2)nc2c1c(=O)n(C)c(=O)n2C	-3	-4	3.3µM*	2%	.	9%
CCOC(=O)N1CCN(C(=O)C(CC(C)C)NS(=O)(=O)c2ccc3c(c2)oc(=O)n3C)CC1 (centres undefined)	-4	2	10µM*	1%	.	3%
CC(C)(C)OC(=O)NCc1ccc(NC(=O)c2nc[nH]c2C(=O)NCCCNC(=O)c2[nH]cnc2C(=O)Nc2ccc(CNC(=O)OC(C)(C)C)cc2)cc1	.	.	.	6%	.	148%
COc1ccc(NC(=O)c2ocnc2C)cc1OC	12	11	40%	-6%	35%	5%
FC(F)Oc1ccc(/C=N/N2CCCCC2)c(OC(F)F)c1	32*	79*	8%	1%	18%	.
CCCC(=O)Nc1c(I)cc(I)c(C[C@H](CC)C(=O)O)c1I	.	.	-15%	.	-16%	.
O=C(Nc1ccccn1)c1ccc(-c2ccccc2)cc1	0	7	-76%	-12%	118%	-8%
N=c1oc2ccccc2cc1-c1nc(-c2ccccc2)cs1	42*	45*	23%	-3%	39%	52%
COc1ccccc1NS(=O)(=O)c1cccc(NC(=O)NCCCl)c1	1	8	12µM*	7%	0%	5%
COc1ccc(CN(C)CCCn2cnc3c(OC)ncnc32)cc1OC	.	.	.	.	.	1%
O=C(CCSc1ccc(Cl)cc1)N1CCCCCC1	21*	61*	1µM*	4%	143%	6%
O=C(Nc1nccs1)C1CCCN1S(=O)(=O)c1ccc(F)cc1 (centres undefined)	3	-9	11%	7%	-1%	-8%

Bioassay records (PubChem BioAssay)
